According to PubChem BioAssay AID463075 (University of Pittsburgh Molecular Library Screening Center, 2010):
Values joined by “and” are separate entries in the source; they are usually repeats but may differ in a detail not shown here. Equal entries are not always repeated. The campaign covered roughly 220,000 compounds. About 150 (0.068%) were called active. The sample as a whole holds a higher share of actives than the screen did. Unmarked numbers belong to inactive results.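 The calls were made as follows: active = activation, meaning protection from cell death, of at least 50% relative to plate controls; inactive = activation below 50%.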

assay: inhibitors of TNF-alpha triggered necroptosis, primary screen, cell-based, Jurkat FADD-/-, single concentration (AID 463075); settings: Jurkat FADD-/- TNF necroptosis rescue, ATP luminescence, 24 h; at 10 µM; active compounds read high; 0 = TNF only, 100 = no-TNF cells;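 also: necroptosis triggered by 40 ng/mL TNF-alpha added together with compound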

In order of rising activation (protection from cell death):
1. O=C(c1cccnc1)N(c1cc2sc(=O)oc2c2ccccc12)S(=O)(=O)c1ccccc1  -6.46%
2. COc1ccc(-n2c(C)nc3c(cnn3-c3ccccc3)c2=O)cc1  -4.93%
3. CCOC(=O)C1=NN(c2ccc(Cl)cc2)/C(=C/C2=NCCc3cc(OC)c(OC)cc32)S1  -2.32%
4. COc1ccc(NC(=O)c2sccc2SCC#N)cc1  -2.27%
5. O=C(Nc1ccccc1-c1ccccc1)c1cccs1  -1.99%
6. CC(C)CCN1NC2(CCC(C)CC2)NC1=S (stereo unspecified)  -1.55%
7. CCCCCCC12CCC(C(=O)O)(CC1)CC2  -1.53%
8. CC(C)CCN1C(=O)c2ccc(C(=O)Nc3cccc(S(N)(=O)=O)c3)cc2C1=O  -1.31%
9. O=C(Nn1cnc2ccccc2c1=O)c1ccc([N+](=O)[O-])cc1Cl  -1.3%
10. COc1ccc(S(=O)(=O)Nc2ccc(F)cc2)c(C)c1C  -1.23%
11. O=C(Cc1ccccc1)N1N=C(c2ccncc2)CC1(O)C(F)(F)F (stereo unspecified)  -1.22%
12. CCOc1cccc(C(=O)Nc2cnn(Cc3ccccc3)c2)c1  -1.07%
13. CCOc1cc(CNCCN(C)C)c(Cl)cc1OCC(=O)NCCc1ccccc1  -1.03%
14. Cc1ccc(CC2S/C(=C(/C#N)C(=O)N3CCOCC3)N(c3ccccc3)C2=O)cc1 (stereo unspecified)  -0.961%
15. CN(C(=O)COc1ncnc2c1cnn2-c1ccccc1)C1CCCCC1  -0.83%
16. c1ccc(C2c3[nH]c4ccccc4c3CCN2Cc2cccn2-c2cccnc2)nc1 (stereo unspecified)  -0.81%
17. O=C(COC(=O)Cc1ccc(Br)cc1)Nc1c(F)c(F)c(F)c(F)c1F  -0.784%
18. O=C(CS(=O)(=O)c1ccc(C(F)(F)F)cn1)NNC(=O)c1ccccc1  -0.488%
19. O=C(O)c1n[nH]nc1-c1ccccc1  -0.36%
20. CCOC(=O)C(=O)C1C(=O)Nc2ccccc21 (stereo unspecified)  -0.27%
21. O=C(NC(=S)Nc1cccc(-c2ccc(CO)o2)c1)c1cccs1  -0.171%
22. COc1cc2nc(Cl)nc(NCCO)c2cc1OC  -0.0465%
23. Cc1nn(CC(=O)Nc2ccc3c(c2)OCO3)c(C)c1[N+](=O)[O-]  0.0311%
24. O=C(CC1C(=O)NCCN1Cc1ccc(-c2ccccc2)cc1)NCc1ccncc1 (stereo unspecified)  0.134%
25. COc1ccc(-n2c(SC)nc(O)cc2=O)cc1  0.231%
26. CC(C)Cc1ccc(C(C)C(=N)N)cc1 (stereo unspecified)  0.316%
27. COc1ccc(-c2ccc(CCC(=O)O)n2-c2ccc(O)cc2)cc1  0.347%
28. O=C(C1=C[C@H](c2coc3ccccc3c2=O)C[C@H](OCc2ccc(CO)cc2)O1)N1CCOCC1  0.365%
29. Cc1nc(N2CCOCC2)sc1C(=O)NN  0.605%
30. CN(C(=O)CSc1nc(C2CC2)nc2ccccc12)c1nc(-c2ccccc2)cs1  0.753%
31. COc1ccc(OC)c(-c2c(=O)n(OCc3ccccc3Br)c3ccccc3[n+]2[O-])c1  0.8%
32. CCCC1(C(=O)OC)NC(c2ccco2)C2C(=O)N(C)C(=O)C21 (stereo unspecified)  0.819%
33. Cc1nc(-c2ccccc2)cn2c1nc1ccccc12  0.981%
34. COc1cc(OC)cc(-c2cc3nc(C4CCN(C(=O)OC(C)(C)C)CC4)cc(=O)n3[nH]2)c1  1.03%
35. C=C1C2C[C@H](O)C(C)(C)[C@@]2(O)[C@H](O)C[C@]23C[C@@](C)(O)[C@H](CC[C@H]12)[C@H]3O (stereo partly specified)  1.07%
36. Cn1c(S(=O)(=O)O)nc2ccccc21  1.18%
37. Cc1cccc(N=Nc2c(O)[nH]c3ccc(F)cc23)c1  1.19%
38. Cc1ccccc1-n1nc(C)c2c1N=C1C(Cl)=CC(Cl)=CN1C2c1ccc(C(=O)O)cc1 (stereo unspecified)  1.37%
39. Cc1nonc1C(=O)N/N=C/c1ccc(O)cc1  1.53%
40. CN(C)c1ccc(-n2cccc2/C=N/n2cnnc2)cc1  1.75%
41. COc1ccc(CCN2C(=O)CC(N3CCC(C(N)=O)CC3)C2=O)cc1OC (stereo unspecified)  1.77%
42. S=C(Nc1ccc(Br)cc1Cl)NC1CCN(Cc2ccccc2)CC1  1.9%
43. Cc1nnc(NCCO)c2ccccc12  2%
44. CCOC(=O)c1c(CC(C)C)csc1/N=C/C1=C(O)CCCC1=O  2.28%
45. CCN(CC(=O)Nc1cccc(S(N)(=O)=O)c1)Cc1nc2ccccc2c(=O)[nH]1  2.32%
46. COc1ccc(Cl)cc1NC(=O)[C@@H]1CCCN1C(=O)c1cccs1  2.67%
47. O=C(NC(=O)N1CCSCC1)c1c(Cl)cccc1Cl  3.73%
48. CCn1c(SCC(=O)Nc2sc(C)c(C)c2C#N)nnc1C1CC1  4.46%
49. CNC(=O)c1nnc(Cc2ccc(Cl)cc2)o1  5.11%

For `COc1ccc(-n2c(C)nn(CC3CC3)c2=O)cc1`, the activation (protection from cell death) was 68.3% (active).
With `C=CCn1c(P(C)(=O)O)nc2ccccc21` the activation (protection from cell death) was 1.54% and 0.149%.
